Experimental data as given in the supplement of paper PMC10849652.
The full data set covers some 7,900 targets. This sample favours those with a hit. About 0.6% of all pairs of compound and target were hits.

How the values were obtained:
Assay in all cases: log2 fold change, soluble protein after heating vs DMSO (PISA); higher = thermal stabilisation; K562 cells, 10 uM, 30 min; active = over 0.2 and 3.5 SD of the protein, either way, in both replicates (recomputed)
[1] = compound: C1COCCN1CCN2C3=CC=CC=C3N=C2NC(=O)C4=CC(=CC=C4)[N+](=O)[O-] [IRAK-1-4 Inhibitor I]
In short: (§1)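 Thermal stability values are relative to control samples and come from duplicates. They are expressed as log2 fold changes. For measurement, K562 cells (2×10^6 cells/mL) received 10 μM compound for 30 min, and aliquots were heated for 3 min over 48°C-58°C, pooled, and extracted at 4°C in PBS with 0.5% NP-40. Soluble protein, the supernatant after 21,000xg for 90 min, was quantified by TMTpro 16plex LC-MS/MS with equalised channel sums.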

[2] = compound: C=CC(=O)N1CCC[C@@H](n2nc(-c3ccc(Oc4ccccc4)cc3)c3c(N)ncnc32)C1 [ibrutinib]
In short: as §1

[3] = compound: CC(=O)c1cnc2ccc(-c3cc(Cl)c(O)c(Cl)c3)nc2c1N[C@H]1CC[C@H](CN(C)C)CC1
In short: as §1

[4] = compound: CC(C)(C)Cn1c(N)nc2ccc(-c3[nH]c(C(C)(C)C)nc3-c3ccc(F)cc3)nc21 [ralimetinib]
In short: as §1

[5] = compound: CC(C)(O)CC(=O)NCCn1ccc2ncnc(Nc3ccc(Oc4cccc(C(F)(F)F)c4)c(Cl)c3)c21
In short: as §1

[6] = compound: CC(C)C1=C2N=C(C=C(N2N=C1)NCC3=CC=CC=C3)NCCCCCCN
In short: as §1

[7] = compound: CC(C)C[C@@H](C=O)NC(=O)[C@H](CC(C)C)NC(=O)[C@H](CC(C)C)NC(=O)OCc1ccccc1
In short: as §1

[8] = compound: CC(C)N(C[C@H]1O[C@@H](n2cnc3c(N)ncnc32)[C@H](O)[C@@H]1O)[C@H]1C[C@@H](CCc2nc3cc(C(C)(C)C)ccc3[nH]2)C1 [pinometostat]
In short: as §1

[9] = compound: CC1=C(C(CC(=O)N1)C2=CC=C(C=C2)C(F)(F)F)C(=O)NC3=C(C=C4C(=C3)C=NN4)F
In short: as §1

[10] = compound: CC1=C(C2=C(C=C1)C(=O)C3=CC=CC=C3N2CCCN)C
In short: as §1

Measured: log2 fold change

PLEKHM2 (UniProt Q8IWE5)
inactive: [1] -0.018 | [2] -0.073 | [3] -0.085 | [4] 0.162 | [5] 0.016 | [6] -0.034 | [7] -0.102 | [8] -0.042 | [9] -0.069 | [10] 0.016

PSMD5 (UniProt Q16401)
Sequence of UniProt Q16401 (Q16401 whole entry, looked up): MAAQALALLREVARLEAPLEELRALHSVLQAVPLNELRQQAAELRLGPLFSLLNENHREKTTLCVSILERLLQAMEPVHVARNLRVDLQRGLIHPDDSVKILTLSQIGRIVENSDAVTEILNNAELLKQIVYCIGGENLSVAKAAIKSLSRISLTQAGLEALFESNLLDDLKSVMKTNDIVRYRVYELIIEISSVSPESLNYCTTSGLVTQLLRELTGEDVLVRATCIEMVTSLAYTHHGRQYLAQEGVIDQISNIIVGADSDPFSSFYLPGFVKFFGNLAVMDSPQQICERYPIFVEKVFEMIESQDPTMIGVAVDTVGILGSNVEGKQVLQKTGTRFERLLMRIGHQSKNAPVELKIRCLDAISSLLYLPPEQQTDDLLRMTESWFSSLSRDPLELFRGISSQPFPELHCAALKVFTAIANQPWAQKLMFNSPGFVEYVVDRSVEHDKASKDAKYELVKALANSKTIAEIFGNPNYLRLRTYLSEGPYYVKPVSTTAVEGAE
inactive: [1] 0.04 | [2] -0.004 | [3] 0.047 | [4] -0.013 | [5] -0.033 | [6] -0.106 | [7] -0.061 | [8] -0.003 | [9] 0 | [10] -0.042

PPP6R1 (UniProt Q9UPN7)
Sequence of UniProt Q9UPN7 (Q9UPN7 whole entry, looked up): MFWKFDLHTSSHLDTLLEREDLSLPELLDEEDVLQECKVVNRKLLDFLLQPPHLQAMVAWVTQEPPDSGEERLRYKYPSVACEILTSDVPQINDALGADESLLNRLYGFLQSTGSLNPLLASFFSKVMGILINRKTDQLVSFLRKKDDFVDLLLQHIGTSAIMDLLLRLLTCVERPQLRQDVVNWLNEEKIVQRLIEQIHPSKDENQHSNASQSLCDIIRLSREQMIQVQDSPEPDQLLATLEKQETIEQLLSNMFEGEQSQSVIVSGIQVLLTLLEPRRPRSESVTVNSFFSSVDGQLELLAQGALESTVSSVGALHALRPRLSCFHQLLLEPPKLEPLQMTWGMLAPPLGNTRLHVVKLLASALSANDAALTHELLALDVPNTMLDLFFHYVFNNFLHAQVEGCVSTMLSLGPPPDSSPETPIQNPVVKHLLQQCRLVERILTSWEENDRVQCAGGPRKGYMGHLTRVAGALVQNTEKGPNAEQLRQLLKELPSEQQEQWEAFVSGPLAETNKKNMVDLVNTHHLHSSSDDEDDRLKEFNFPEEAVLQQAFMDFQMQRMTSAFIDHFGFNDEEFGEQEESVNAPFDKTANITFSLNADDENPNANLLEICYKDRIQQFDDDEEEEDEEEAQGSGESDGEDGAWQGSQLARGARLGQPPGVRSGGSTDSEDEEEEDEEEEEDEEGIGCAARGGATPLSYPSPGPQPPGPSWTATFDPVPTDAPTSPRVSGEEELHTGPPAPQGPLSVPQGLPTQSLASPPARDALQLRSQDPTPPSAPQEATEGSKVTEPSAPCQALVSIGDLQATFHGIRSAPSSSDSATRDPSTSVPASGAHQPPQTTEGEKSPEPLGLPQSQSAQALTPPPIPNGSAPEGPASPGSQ
inactive: [1] 0 | [2] 0.009 | [3] 0.039 | [4] -0.01 | [5] -0.031 | [6] -0.077 | [7] 0.038 | [8] -0.047 | [9] 0.003 | [10] -0.041

PPIL4 (UniProt Q8WUA2)
active: [3] -0.27
inactive: [1] -0.102 | [2] 0.013 | [4] 0.101 | [5] 0.04 | [6] -0.114 | [7] -0.065 | [8] 0.055 | [9] 0.002 | [10] 0.066

PRKAG1 isoform 3 (UniProt P54619)
Sequence of UniProt P54619 (P54619 whole entry, looked up): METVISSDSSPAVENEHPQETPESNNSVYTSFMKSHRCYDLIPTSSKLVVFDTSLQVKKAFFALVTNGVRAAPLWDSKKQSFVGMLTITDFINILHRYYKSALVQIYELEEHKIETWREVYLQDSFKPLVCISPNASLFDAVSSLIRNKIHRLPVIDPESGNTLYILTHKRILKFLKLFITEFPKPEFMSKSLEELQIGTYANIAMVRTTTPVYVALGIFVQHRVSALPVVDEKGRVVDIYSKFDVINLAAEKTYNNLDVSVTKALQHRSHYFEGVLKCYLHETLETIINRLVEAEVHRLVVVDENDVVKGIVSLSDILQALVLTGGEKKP
inactive: [1] 0.042 | [2] -0.019 | [4] 0.001 | [5] -0.011 | [6] -0.067 | [7] -0.025 | [8] 0.015 | [9] 0.079 | [10] 0.013
active: [3] -0.266

PI4K2B (UniProt Q8TCG2)
inactive: [1] 0.035 | [2] -0.004 | [3] 0.042 | [4] -0.04 | [6] -0.131 | [7] -0.017 | [8] 0.053 | [9] 0.135 | [10] 0.003

PYGB (UniProt P11216)
active: [3] -0.246
inactive: [1] -0.029 | [2] 0.037 | [4] -0.025 | [5] 0.025 | [6] 0.01 | [7] 0.005 | [8] 0.011 | [9] 0.055 | [10] 0.087

PSMD12 (UniProt O00232)
inactive: [1] -0.055 | [2] -0.022 | [3] 0.03 | [4] 0.004 | [5] -0.01 | [6] 0 | [8] 0.03 | [9] 0.007 | [10] 0.015
active: [7] -0.251

PRKCE (UniProt Q02156)
inactive: [1] -0.02 | [2] -0.013 | [5] -0.026 | [6] -0.153 | [8] -0.051 | [9] -0.059 | [10] -0.009
active: [3] -0.468

PTPN23 (UniProt Q9H3S7)
inactive: [1] -0.008 | [2] -0.052 | [3] -0.044 | [4] 0.013 | [5] -0.061 | [6] -0.095 | [7] 0.038 | [8] -0.009 | [9] -0.036 | [10] 0.046

PARP16 isoform 3 (UniProt Q8N5Y8)
Sequence of UniProt Q8N5Y8 (Q8N5Y8 whole entry, looked up): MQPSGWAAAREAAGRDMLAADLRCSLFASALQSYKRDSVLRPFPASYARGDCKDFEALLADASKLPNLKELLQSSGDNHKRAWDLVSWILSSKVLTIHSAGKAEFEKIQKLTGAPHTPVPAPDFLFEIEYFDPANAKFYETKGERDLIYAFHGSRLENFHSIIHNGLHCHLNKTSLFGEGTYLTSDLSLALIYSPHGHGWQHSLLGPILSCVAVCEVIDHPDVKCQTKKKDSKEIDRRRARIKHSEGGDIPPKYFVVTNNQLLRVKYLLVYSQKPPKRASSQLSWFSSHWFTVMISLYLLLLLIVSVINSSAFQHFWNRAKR
inactive: [1] -0.036 | [2] -0.13 | [3] -0.003 | [5] 0.032 | [6] -0.012 | [8] -0.097 | [9] -0.009 | [10] -0.027

PATL1 (UniProt Q86TB9)
inactive: [1] -0.026 | [2] -0.173 | [3] -0.312 | [4] 0.079 | [5] -0.024 | [6] -0.298 | [7] 0.033 | [8] 0.143 | [10] 0.038

PIGG (UniProt Q5H8A4)
Sequence of UniProt Q5H8A4 (Q5H8A4 whole entry, looked up): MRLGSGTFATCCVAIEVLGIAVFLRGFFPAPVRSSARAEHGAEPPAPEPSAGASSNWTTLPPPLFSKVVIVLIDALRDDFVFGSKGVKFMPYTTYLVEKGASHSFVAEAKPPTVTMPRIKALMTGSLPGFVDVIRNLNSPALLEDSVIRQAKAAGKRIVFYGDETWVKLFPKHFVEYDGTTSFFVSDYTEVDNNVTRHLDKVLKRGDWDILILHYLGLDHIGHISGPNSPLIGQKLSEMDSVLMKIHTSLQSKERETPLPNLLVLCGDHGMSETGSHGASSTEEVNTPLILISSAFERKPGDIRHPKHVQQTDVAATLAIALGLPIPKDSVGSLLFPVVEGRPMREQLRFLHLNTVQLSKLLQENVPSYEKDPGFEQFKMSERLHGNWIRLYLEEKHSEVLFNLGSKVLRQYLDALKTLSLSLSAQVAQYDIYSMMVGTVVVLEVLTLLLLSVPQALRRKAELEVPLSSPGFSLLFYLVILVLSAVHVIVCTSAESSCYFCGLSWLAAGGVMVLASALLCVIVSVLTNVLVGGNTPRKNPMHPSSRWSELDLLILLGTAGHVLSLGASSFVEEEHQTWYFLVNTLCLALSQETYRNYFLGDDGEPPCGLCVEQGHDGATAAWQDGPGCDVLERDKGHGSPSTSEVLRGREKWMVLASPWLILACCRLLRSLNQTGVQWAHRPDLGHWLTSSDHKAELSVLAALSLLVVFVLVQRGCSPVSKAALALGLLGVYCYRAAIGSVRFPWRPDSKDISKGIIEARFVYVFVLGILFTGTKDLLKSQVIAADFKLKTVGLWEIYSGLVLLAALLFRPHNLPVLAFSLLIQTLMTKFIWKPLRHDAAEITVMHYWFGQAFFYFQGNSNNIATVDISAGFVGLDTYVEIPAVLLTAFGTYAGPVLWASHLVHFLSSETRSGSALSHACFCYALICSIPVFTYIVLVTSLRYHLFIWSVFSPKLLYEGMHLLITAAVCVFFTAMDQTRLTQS
inactive: [1] 0.004 | [2] -0.039 | [3] -0.032 | [4] 0.168 | [5] 0.015 | [6] -0.046 | [7] 0.005 | [8] 0.027 | [9] 0.011 | [10] 0.018

PMPCB (UniProt O75439)
inactive: [1] 0.035 | [2] 0.008 | [3] 0.01 | [4] 0.064 | [5] -0.108 | [6] 0.04 | [7] 0.012 | [8] -0.022 | [9] 0 | [10] 0.015

PSMC2 (UniProt P35998)
Sequence of UniProt P35998 (P35998 whole entry, looked up): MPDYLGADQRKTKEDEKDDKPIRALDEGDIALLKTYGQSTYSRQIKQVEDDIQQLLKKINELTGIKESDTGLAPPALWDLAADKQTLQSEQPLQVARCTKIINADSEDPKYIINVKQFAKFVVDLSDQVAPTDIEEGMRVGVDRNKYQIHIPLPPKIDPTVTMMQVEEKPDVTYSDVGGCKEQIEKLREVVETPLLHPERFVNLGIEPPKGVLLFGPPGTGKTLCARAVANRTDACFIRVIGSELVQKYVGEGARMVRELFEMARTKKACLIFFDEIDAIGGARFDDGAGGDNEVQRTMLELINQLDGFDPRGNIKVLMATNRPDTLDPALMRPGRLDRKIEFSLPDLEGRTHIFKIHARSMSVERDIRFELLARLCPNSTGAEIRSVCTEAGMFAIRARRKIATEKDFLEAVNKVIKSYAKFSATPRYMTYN
inactive: [1] -0.024 | [2] -0.009 | [3] 0.079 | [4] 0.046 | [5] 0.011 | [6] 0.053 | [7] -0.183 | [8] 0.033 | [9] 0.039 | [10] -0.039

PDE12 (UniProt Q6L8Q7)
inactive: [1] 0.118 | [2] 0.015 | [3] 0.085 | [4] -0.036 | [5] -0.006 | [6] -0.032 | [7] 0.03 | [8] -0.031 | [9] 0.01 | [10] 0.033

PEF1 (UniProt Q9UBV8)
inactive: [1] 0.003 | [2] -0.002 | [3] -0.03 | [4] -0.057 | [5] -0.092 | [6] -0.094 | [7] -0.085 | [8] -0.041 | [9] -0.014 | [10] 0.085

POLR2D (UniProt O15514)
inactive: [1] 0.042 | [2] 0.082 | [4] -0.012 | [5] -0.006 | [7] -0.009 | [8] -0.026 | [9] -0.02 | [10] 0.26
active: [3] 0.346 | [6] 0.374

PCF11 (UniProt O94913)
inactive: [1] 0.002 | [2] -0.255 | [3] -0.093 | [4] -0.104 | [7] -0.083 | [8] -0.058

POLR2I (UniProt P36954)
inactive: [1] 0.045 | [2] 0.136 | [4] -0.079 | [5] 0.035 | [6] 0.389 | [7] 0.03 | [8] -0.024 | [9] 0 | [10] 0.324
active: [3] 0.425

PTGES3 (UniProt Q15185)
inactive: [1] 0.04 | [2] 0 | [3] -0.01 | [4] 0.017 | [5] -0.103 | [6] -0.247 | [7] -0.079 | [8] -0.081 | [9] 0.008 | [10] -0.202

PDE4A (UniProt P27815)
inactive: [1] 0 | [2] 0.249 | [3] 0.077 | [4] -0.056 | [5] 0.106 | [6] 0.029 | [7] 0.04 | [8] 0.019 | [10] -0.077

PRKACA (UniProt P17612)
inactive: [1] 0.023 | [2] -0.011 | [3] -0.038 | [4] -0.01 | [5] 0.01 | [6] 0.008 | [7] 0.005 | [8] -0.06 | [9] -0.07 | [10] -0.034

PGK2 (UniProt P07205)
Sequence of UniProt P07205 (P07205 whole entry, looked up): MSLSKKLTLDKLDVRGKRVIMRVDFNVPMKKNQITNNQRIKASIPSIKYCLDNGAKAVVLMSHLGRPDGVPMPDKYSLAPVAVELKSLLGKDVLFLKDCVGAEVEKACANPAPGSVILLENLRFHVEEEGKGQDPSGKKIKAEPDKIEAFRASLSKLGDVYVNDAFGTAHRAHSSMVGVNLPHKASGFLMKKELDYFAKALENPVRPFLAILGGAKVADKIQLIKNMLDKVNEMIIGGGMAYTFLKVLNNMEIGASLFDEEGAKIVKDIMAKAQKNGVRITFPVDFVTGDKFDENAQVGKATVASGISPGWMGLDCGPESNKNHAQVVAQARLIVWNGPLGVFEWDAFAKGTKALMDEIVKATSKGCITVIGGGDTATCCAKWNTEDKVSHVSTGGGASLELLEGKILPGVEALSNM
inactive: [1] 0.039 | [2] -0.003 | [3] 0.004 | [4] -0.07 | [5] 0.008 | [7] 0.063 | [8] -0.032 | [9] 0.096 | [10] -0.037

PRKCD (UniProt Q05655)
Sequence of UniProt Q05655 (Q05655 whole entry, looked up): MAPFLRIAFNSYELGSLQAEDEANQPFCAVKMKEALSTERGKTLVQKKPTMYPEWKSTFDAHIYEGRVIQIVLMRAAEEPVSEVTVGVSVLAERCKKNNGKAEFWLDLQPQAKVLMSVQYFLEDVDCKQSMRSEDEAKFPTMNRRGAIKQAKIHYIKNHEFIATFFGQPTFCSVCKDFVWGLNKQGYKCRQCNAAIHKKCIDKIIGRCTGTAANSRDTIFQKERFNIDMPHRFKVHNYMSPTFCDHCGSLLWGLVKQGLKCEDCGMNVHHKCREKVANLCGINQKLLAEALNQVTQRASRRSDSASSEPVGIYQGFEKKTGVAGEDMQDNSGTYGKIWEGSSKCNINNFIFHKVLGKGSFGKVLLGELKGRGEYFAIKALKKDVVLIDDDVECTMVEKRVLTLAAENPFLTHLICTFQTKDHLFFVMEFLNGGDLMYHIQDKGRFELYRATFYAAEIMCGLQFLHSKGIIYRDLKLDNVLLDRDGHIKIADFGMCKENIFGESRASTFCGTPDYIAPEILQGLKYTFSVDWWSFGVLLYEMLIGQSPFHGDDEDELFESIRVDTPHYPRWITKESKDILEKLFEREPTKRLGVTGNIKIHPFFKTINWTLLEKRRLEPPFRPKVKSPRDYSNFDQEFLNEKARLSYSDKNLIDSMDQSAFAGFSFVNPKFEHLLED
active: [3] -0.685
inactive: [1] 0.043 | [2] -0.027 | [4] -0.041 | [5] -0.013 | [6] -0.004 | [7] 0.022 | [8] 0.017 | [9] -0.024 | [10] 0

PCBP2 (UniProt F8VRH0)
inactive: [1] 0.118 | [2] 0.057 | [3] -0.092 | [5] -0.263 | [6] 0.123 | [8] 0.022 | [9] 0.089 | [10] -0.113

POLR3K (UniProt Q9Y2Y1)
Sequence of UniProt Q9Y2Y1 (Q9Y2Y1 whole entry, looked up): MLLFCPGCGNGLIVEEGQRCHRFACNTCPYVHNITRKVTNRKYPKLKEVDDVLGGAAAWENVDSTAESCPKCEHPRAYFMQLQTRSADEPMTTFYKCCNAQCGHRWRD
inactive: [1] 0.026 | [2] 0.044 | [3] -0.013 | [4] -0.084 | [5] -0.07 | [6] 0.124 | [7] 0.089 | [8] 0.043 | [9] 0.032 | [10] -0.039

PIGH (UniProt Q14442)
Sequence of UniProt Q14442 (Q14442 whole entry, looked up): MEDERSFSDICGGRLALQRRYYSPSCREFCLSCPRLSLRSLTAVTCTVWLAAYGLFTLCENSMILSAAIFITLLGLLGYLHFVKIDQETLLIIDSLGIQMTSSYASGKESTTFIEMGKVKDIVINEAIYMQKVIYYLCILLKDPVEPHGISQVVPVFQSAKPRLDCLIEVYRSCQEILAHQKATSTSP
inactive: [1] -0.207 | [2] 0.022 | [3] -0.004 | [4] -0.017 | [5] 0.023 | [6] 0.014 | [7] -0.004 | [8] 0.139 | [10] 0.096

PIK3CD (UniProt O00329)
inactive: [1] 0.005 | [2] -0.137 | [3] 0.237 | [4] 0.032 | [5] -0.391 | [6] 0.104 | [7] 0.116 | [8] -0.024 | [10] 0.259
